Pf growth 96h = P. falciparum growth inhibition at 96 hours. P. falciparum luciferase reporter growth, 96 h. AID 504834. 320,000 tested, 6.9% active. Potency, µM (doses to about 28.7 µM), most hits filed as inhibitors
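Compounds incubated with erythrocytes infected by luciferase-expressing P. falciparum (2% hematocrit, 0.05% parasitemia final) for 96 hours, 37 C in 5% CO2. Growth inhibition scored as decreased luciferase luminescence.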
HCV inhibitor = HCV inhibition | Huh7.5.1 HCVcc-Cre infection, luciferase reporter, 44 h | Potency, µM (top dose mostly 41.8 µM), most hits filed as inhibitors | 340,000 tested, 3.4% active
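Cells (1,000/well) were plated 4 h before compound, then infected with HCVcc-Cre virus (~0.5 moi). After 44 h further culture, infection was read as luciferase luminescence following a 15 min substrate incubation at room temperature.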
Pf growth 48h = P. falciparum growth inhibition at 48 hours (one generation); Potency, µM (highest dose often 28.7 µM), actives largely listed as inhibitors; P. falciparum luciferase growth in erythrocytes, 48 h; 310,000 tested, 5.9% active; AID 504832
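Erythrocytes infected with P. falciparum carrying an integrated firefly luciferase reporter (2% hematocrit, 0.1% parasitemia final) were exposed to compounds in RPMI 1640 with 0.5% Albumax at 37 C, 5% CO2. Growth inhibition was scored as reduced luminescence.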
AMA1-RON2 inh = AMA1-RON2 (P. falciparum) interaction inhibition. AlphaScreen AMA1-biotinylated RON2 peptide binding. Potency, µM (highest dose often 58.2 µM), usual class: inhibitors. 360,000 tested, 0.2% active; note: nearly all actives have a fitted effect of over 45% in size
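AMA1 (3D7) with his tag at 25 nM final met compounds first, then biotinylated RON2 peptide at 25 nM; detection used donor plus acceptor beads, 10 µg/mL apiece, read by AlphaScreen after 30 min at room temperature.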
Of the large screens only hits and unclear results are named; the others gave an inactive call. The list is not random: actives were taken first. Their share in the collection is about 11%. Calls come from the whole dose curve; as a rule, active = well fitted curve in the direction sought with a large enough effect; inconclusive = small, poorly fitted or top-dose-only effect, or another doubt; inactive = no such curve, though single readings can be large; an effect the other way counts as inactive or inconclusive.

CCN1CCN(c2ccc(Nc3ccnc4ccccc34)cc2)CC1	Pf growth 96h inconclusive, HCV inhibitor 11.2µM, Pf growth 48h 0.657µM
COc1ccc(NC(=O)c2cccnc2)c(OC)c1	Pf growth 96h 15µM (no result: Pf growth 48h)
COc1ccc(C(=O)n2nc(C)cc2Nc2ccccc2)cc1	HCV inhibitor inconclusive (no result: Pf growth 96h)
Cc1cc(NC(=O)CSCC(=O)Nc2cc(C(F)(F)F)ccc2N2CCCCC2)no1	none (no result: Pf growth 96h, Pf growth 48h)
Cc1cc2c(cc(C(=O)OC(C(=O)NC3CCCCC3)C(C)C)n2C)o1 (stereo not given)	HCV inhibitor 16µM, Pf growth 48h inconclusive
O=C(OCc1ccccc1F)c1cnc(Cl)c(Cl)c1	none
COc1ccc(C2=NN(C(=O)CSc3nc4ncc(Cl)cc4[nH]3)C(c3ccco3)C2)cc1 (stereo not given)	Pf growth 96h inconclusive, Pf growth 48h inconclusive
O=C(NC(=S)Nc1cc(S(=O)(=O)N2CCOCC2)ccc1O)c1ccco1	none
CCOC(=O)C1=CCN(S(=O)(=O)c2ccccc2Br)C1c1cccc(F)c1 (stereo not given)	none (no result: Pf growth 96h, HCV inhibitor, Pf growth 48h)
CCOc1ccc(NC(=O)CSc2nc3ccsc3c(=O)n2Cc2ccc(C(=O)O)cc2)cc1	none (no result: Pf growth 96h, HCV inhibitor, Pf growth 48h)
COc1ccccc1NS(=O)(=O)c1cc(NC(=O)Nc2cccc(C)c2)ccc1N1CCCCC1	Pf growth 96h 3.7µM, HCV inhibitor inconclusive, Pf growth 48h 3.7µM
COc1ccc(OC)c(N(CC(=O)NCCc2ccc(OC)c(OC)c2)S(=O)(=O)c2ccccc2)c1	Pf growth 48h inconclusive
O=C(CCN1CCOCC1)N1CCCC(Nc2cccc(F)c2)C1 (stereo not given)	Pf growth 96h inconclusive
Cc1cc(NC(=O)CCC(=O)N(c2ccccc2)C(C(=O)NC2CCCCC2)c2cccs2)no1 (stereo not given)	Pf growth 96h 8.3µM, Pf growth 48h inconclusive
CCc1c(C)c(C#N)c2nc3ccccc3n2c1NCCOC	Pf growth 96h inconclusive, Pf growth 48h 1.7µM
Cn1c(N)c(C(=O)COC(=O)c2ccccc2C(=O)c2ccccc2)c(=O)n(C)c1=O	Pf growth 48h 13µM
Cc1cc(NS(=O)(=O)c2ccc(NC(=O)CCCOc3cccc(C)c3C)cc2)no1	none
Cc1cccc(C(=O)NNS(=O)(=O)c2ccc(F)cc2)c1	none
Cc1nnc(SCC(=O)NCCC2=CCCCC2)[nH]c1=O	none (no result: Pf growth 96h, Pf growth 48h)
Cc1cc(C(=O)NCC(=O)OC(C)C(=O)N2CCOCC2)ccc1[N+](=O)[O-] (stereo not given)	Pf growth 96h 7.4µM, Pf growth 48h inconclusive
O=C(O)CCN1C(=O)c2ccc(Oc3ccc([N+](=O)[O-])cc3)cc2C1=O	Pf growth 96h inconclusive
Cc1sc2ncnc(N3CCN(S(=O)(=O)c4ccc(C(C)(C)C)cc4)CC3)c2c1C	HCV inhibitor 5.6µM (no result: Pf growth 96h, Pf growth 48h)
Cc1nn(Cc2ccc(Cl)cc2)c(C)c1NC(=O)c1cc(-c2ccco2)on1	HCV inhibitor inconclusive, Pf growth 48h inconclusive
Cc1cc(C)cc(NCc2cc(=O)oc3cc(-c4ccccc4)c(O)cc23)c1	Pf growth 96h 2.3µM, Pf growth 48h 4.7µM
CC(C)(C)c1ccc(S(=O)(=O)Nc2noc3ccccc23)cc1	Pf growth 96h inconclusive (no result: Pf growth 48h)
OCC1(Cc2cccc(C(F)(F)F)c2)CCN(Cc2cc3ccccc3o2)CC1	Pf growth 48h inconclusive, AMA1-RON2 inh inconclusive
CC1CCCCN1S(=O)(=O)c1ccc(N(C(=O)c2cnccn2)C(C(=O)NC2CCCC2)c2cccs2)cc1 (stereo not given)	Pf growth 96h inconclusive, HCV inhibitor inconclusive, Pf growth 48h 13µM
COc1ccccc1NC(=O)c1ccc(S(=O)(=O)N2CCCC2)cc1	none (no result: Pf growth 48h)
COCc1cc(C)nc(SCC(=O)Nc2ccc3c(c2)OCCO3)c1C#N	HCV inhibitor inconclusive
COc1ccc(CCNc2oc(Cc3ccccc3)nc2C#N)cc1OC	HCV inhibitor 10µM (no result: Pf growth 96h)
O=C1CC(=C(c2ccccc2)c2ccccc2)C(=O)N1CCCCN1CCN(c2ccccc2)CC1	Pf growth 96h 3.3µM, HCV inhibitor 1µM, AMA1-RON2 inh inconclusive (no result: Pf growth 48h)
CCOC(=O)c1cccc(NC(=O)C2CCCN(S(=O)(=O)c3c(C)n[nH]c3C)C2)c1 (stereo not given)	Pf growth 96h inconclusive
CCOC(=O)C1=C(c2ccccc2)N=c2s/c(=C\c3cc(OC)c(OC)c(OC)c3)c(=O)n2C1c1cccs1 (stereo not given)	Pf growth 96h inconclusive, Pf growth 48h 0.657µM
CCN(C(=O)COC(=O)c1cccs1)c1c(N)n(Cc2ccccc2)c(=O)[nH]c1=O	none
FC(F)(F)c1ccc(N2CCN(c3cc(-c4ccccc4)nc4ncnn34)CC2)nc1	HCV inhibitor 8.9µM, Pf growth 48h inconclusive
CCCCCCC(=O)N(O)C1CC(=O)N(c2ccc(Cl)cc2)C1=O (stereo not given)	Pf growth 96h 10µM, Pf growth 48h 4.1µM
CC1CCN(Cc2c(C(=O)N/N=C/c3cc(Br)ccc3O)nnn2-c2nonc2N)CC1	Pf growth 96h inconclusive, HCV inhibitor 3.5µM, Pf growth 48h inconclusive
CC(=O)N1CCN(c2ccccc2NC(=O)COc2ccc(Br)cc2)CC1	Pf growth 96h 4.65µM, Pf growth 48h inconclusive
COc1cccc(C(=O)NCC(=O)OCC(=O)Nc2cc(OC)c([N+](=O)[O-])cc2C)c1	none
COc1ccc(NC(=O)c2ccc3c(c2)NC(=O)CS3)cc1S(=O)(=O)Nc1ccc(Br)cc1	HCV inhibitor inconclusive
CCC1CCCCN1CCN1C(=O)C2C(C(=O)Nc3cccc(OC)c3)C3C=CC2(O3)C1C(=O)NC1CCCCC1 (stereo not given)	Pf growth 48h 8.3µM
CCc1[nH]nc2c1C(c1ccsc1)C(C#N)=C(N)O2 (stereo not given)	Pf growth 96h 10µM
CC(C)[C@@H](CO)NC(=O)[C@H]1O[C@@H](n2cnc3c(N)ncnc32)[C@H](O)[C@@H]1O	none (no result: Pf growth 96h, HCV inhibitor, Pf growth 48h)
CCCNS(=O)(=O)c1cc2c3c(c1)CCN3C(=O)CC2	none
O=[N+]([O-])c1ccc(Nc2nc(NCCO)nc(N3CCCC3)n2)cc1	HCV inhibitor inconclusive, Pf growth 48h inconclusive
Cc1c(C(=O)N2CCN(c3ccccc3)CC2)oc2c(Cl)cccc12	Pf growth 96h inconclusive, HCV inhibitor inconclusive, Pf growth 48h inconclusive
Cc1nc(N/N=C/c2cccc(F)c2)cc(N2CCOCC2)n1	Pf growth 96h 9.28µM, HCV inhibitor inconclusive, Pf growth 48h inconclusive
Cc1ccc(CNC(=O)COc2ccccc2-c2ccccc2)cc1	Pf growth 96h 10µM
O=C(c1ccc2c(c1)OCO2)[C@@H]1[C@@H]2C(=O)N(C3CCCCC3)C(=O)[C@@H]2C2c3ccccc3C=CN21 (stereo not given in full)	Pf growth 96h 4.7µM, Pf growth 48h 6.6µM
CCN1CCCC1CNC(=O)c1cn(C)c2ccc(S(=O)(=O)N3CCCCCC3)cc2c1=O (stereo not given)	HCV inhibitor inconclusive
O=C(Nc1ccccc1)Nc1cc(OCC(F)(F)F)cc(OCC(F)(F)F)c1	Pf growth 96h 3.29µM, HCV inhibitor 6.31µM, Pf growth 48h 2.62µM
CSc1nccc(N2CCN(c3ccc(F)cc3)CC2)n1	Pf growth 96h 12µM, HCV inhibitor inconclusive, Pf growth 48h inconclusive, AMA1-RON2 inh inconclusive
O=[N+]([O-])c1ccc(COc2cccnc2)cc1	Pf growth 96h inconclusive
Cc1ccccc1C1C(C#N)=C2NC(=O)c3c(sc4c3CCCCC4)N2C2=C1C(=O)CC(C)(C)C2 (stereo not given)	Pf growth 48h inconclusive (no result: HCV inhibitor, AMA1-RON2 inh)
C=CCOc1ccccc1CNCCc1ccc(S(N)(=O)=O)cc1	none
COc1ccc(NC(=O)CN(c2ccccc2F)S(=O)(=O)c2ccc(C)cc2)cc1	HCV inhibitor inconclusive
CC(C)C(=O)NCCSc1c[nH]c2ccccc12	Pf growth 96h 12µM
COc1ccc(NC(=O)C2CCCN(C(=O)Nc3ccc(OC)cc3)C2)cc1 (stereo not given)	Pf growth 96h 10µM
CCN(CC)c1ccc(/C=N/NC(=O)c2cccc(S(=O)(=O)N3CCOCC3)c2)c(O)c1	Pf growth 96h inconclusive, HCV inhibitor inconclusive, Pf growth 48h 10µM
